# In all, about 110,000 compounds were measured (“z-score”: median about -0.1, highest 2% from about 2 on). For the sample, the highest values were picked, then their nearest neighbours and some compounds at random. Calls of active or inactive are those of the source.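 How the source made its calls: active means z-score in the third read window above 3 or below -3; inactive means the rest.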
# Target: Metabotropic glutamate receptor 8 (Rattus norvegicus) (UniProt P70579)
# Experiment: mGluR8 Gi/Go-coupled signaling modulation – cell-based, rat, thallium flux, HTS, primary screen (AID 488969)
# Details: HEK293 rat mGluR8, GIRK (G protein-gated inwardly rectifying potassium channel) thallium flux, FluoZin2; at 10 µM; stronger effect = higher value; submaximal glutamate (EC20) added with thallium
# Metabotropic glutamate receptor 8 (Rattus norvegicus), sequence (P70579 whole entry, looked up): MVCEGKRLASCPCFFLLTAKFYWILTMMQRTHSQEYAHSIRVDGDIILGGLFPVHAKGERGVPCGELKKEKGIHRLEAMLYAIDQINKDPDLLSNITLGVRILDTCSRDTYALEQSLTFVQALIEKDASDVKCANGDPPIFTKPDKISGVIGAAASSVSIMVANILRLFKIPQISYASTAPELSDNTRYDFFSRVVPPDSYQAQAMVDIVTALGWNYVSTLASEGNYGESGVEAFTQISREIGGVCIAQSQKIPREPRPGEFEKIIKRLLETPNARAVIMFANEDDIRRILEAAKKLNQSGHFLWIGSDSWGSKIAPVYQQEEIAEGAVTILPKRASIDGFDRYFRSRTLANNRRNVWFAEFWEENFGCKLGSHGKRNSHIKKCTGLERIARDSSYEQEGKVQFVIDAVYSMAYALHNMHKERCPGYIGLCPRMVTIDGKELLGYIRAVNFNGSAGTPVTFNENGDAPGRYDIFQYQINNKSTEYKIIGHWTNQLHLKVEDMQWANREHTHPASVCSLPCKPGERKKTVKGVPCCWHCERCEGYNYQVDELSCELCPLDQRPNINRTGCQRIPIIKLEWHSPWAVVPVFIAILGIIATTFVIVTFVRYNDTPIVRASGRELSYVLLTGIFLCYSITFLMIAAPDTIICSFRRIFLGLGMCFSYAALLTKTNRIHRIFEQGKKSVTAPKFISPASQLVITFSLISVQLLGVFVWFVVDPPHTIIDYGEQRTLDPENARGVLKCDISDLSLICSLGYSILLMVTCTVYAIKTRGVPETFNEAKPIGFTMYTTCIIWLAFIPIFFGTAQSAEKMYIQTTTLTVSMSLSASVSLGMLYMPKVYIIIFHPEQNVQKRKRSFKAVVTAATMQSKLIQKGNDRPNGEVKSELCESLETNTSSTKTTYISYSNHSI
row,SMILES,z-score
1,C=CC(=O)Nc1ccc(Br)cc1,0.0392
2,CCCn1c(SC(C(=O)Nc2cccc(OC)c2)c2ccccc2)nc2ccccc2c1=O (centres undefined),-0.276
3,Fc1c(F)c(F)c(N=Cc2ccc3ncccc3c2)c(F)c1F,0.201
4,CCN1CCCC1CNC(=O)C(=O)Nc1cccc(OC)c1 (centres undefined),2.04
5,CCOC(=O)C1C(=O)C=C(c2ccc(NS(C)(=O)=O)cc2)CC1c1ccco1 (centres undefined),2.57
6,COc1cc2c(=O)n(CCCN3CCOCC3)c(=S)[nH]c2c(OC)c1OC,2.07
7,COc1cccc(N2CCN(Cc3nc(N)nc(Nc4ccccc4OC)n3)CC2)c1,-0.203
8,CS(=O)(=O)N(CC(=O)NCc1ccncc1)c1ccc(Cl)c(Cl)c1,-0.214
9,Nn1c(SCC(=O)N2CCN(S(=O)(=O)c3ccc(Cl)cc3)CC2)nnc1-c1cccs1,-0.22
10,CN1C2C=C3C(C#N)=C(N)C(C#N)(C#N)C(c4ccc(Br)cc4)C3C1CC2 (centres undefined),0.361
11,Cc1ccc(NC(=S)N/N=C/c2ccc(OCCC(C)C)cc2)c(C)c1,0.599
12,CCn1c(=N)n(CC(O)COc2cccc(C)c2)c2ccccc21 (centres undefined),0.778
13,C/C(N)=C(/C#N)C(=O)CN1CCCCC1,0.678
14,COc1cccc(C(CC(=O)Nc2cccc3ccccc23)NC(=O)c2ccccc2)c1 (centres undefined),2.17
15,CCCN1CCN(C(=S)Nc2ccccc2C(F)(F)F)CC1,2.17
16,Cc1ccc(C(C)(C)C)c(OCCCCN2CCCC2)c1,0.658
17,Cc1sc2ncn(CC(=O)NCCc3ccccc3)c(=O)c2c1C,0.251
18,CCCN(CCC)CCNC(=O)c1cc2c(=O)n(C)c3ccccc3c2n1C,1.86
19,Cc1c(NC(=O)CSc2ccccc2C(=O)Nc2cccnc2)c(=O)n(-c2ccccc2)n1C,2.06
20,Cc1onc(-c2ccccc2)c1C(=O)NCCc1ccc(Cl)cc1,0.00877
21,CCn1cnc2sc(C(=O)Nc3ccc4c(c3)OCO4)c(C)c2c1=O,-0.145
22,CC(=O)N(Cc1ccc(F)cc1)C1=C(NCc2ccccc2)C(=O)c2ccccc2C1=O,2.03
23,Cc1sc2nc(C)n(/N=C/c3ccc(O)cc3)c(=O)c2c1C,-0.305
24,Cc1cc(C)nc(SC2CCOC2=O)n1 (centres undefined),-0.0163
25,Cc1nc2c(C)cccc2cc1C(=O)N/N=C/c1cccc([N+](=O)[O-])c1,-0.361
26,COCC(=O)Nc1cc([N+](=O)[O-])ccc1C,-0.258
27,CCC(C)c1ccc(O)c(NC(=O)c2ncn[nH]2)c1 (centres undefined),-0.374

row,SMILES,z-score
1,COc1ccc(/C=N/NC(=S)NC2CCS(=O)(=O)C2)cc1 (centres undefined),-0.113
2,O=S(=O)(NCCc1csc(-c2cccnc2)n1)c1ccc2c(c1)OCCO2,-0.0667
3,CN(C(=O)CSc1nc2ccccc2n1CCc1ccccc1)C1CCS(=O)(=O)C1 (centres undefined),0.483
4,CCN(CC)CCNC(=O)c1c(C)oc2cc(Br)c(OC)cc12,-0.44
5,Cc1ccc(-c2c(C)sc(NC(=O)C3C4CCC(O4)C3C(=O)O)c2C(=O)OC(C)C)cc1 (centres undefined),4.99 (active)
6,NC(=S)N/N=C/c1ccc(-c2cc(Cl)cc(Cl)c2)o1,0.987
7,COc1ccc(CNC(=O)C(NC(C)=O)C(=O)Nc2ccc(OC)cc2)cc1 (centres undefined),-0.149
8,CC(C)CC(=O)NC(=S)NNC(=O)c1ccc([N+](=O)[O-])cc1,0.187
9,CCC(=O)Nc1ccc(NC(=O)CN2CCCC(C)C2)c(Cl)c1 (centres undefined),-0.146
10,CC(C)c1[nH]nc2c1C(c1cccc(OC(=O)N3CCOCC3)c1)C(C#N)=C(N)O2 (centres undefined),-1.23
11,COc1cc(C2C(C(=O)N3CCOCC3)=C(C)NC3=C2C(=O)CCC3)ccc1OC(C)=O (centres undefined),0.401
12,Cn1c(C(=O)NCCN2CCOCC2)cc2c(=O)n(C)c3ccccc3c21,-2.82
13,Cc1ccsc1/C=N/Nc1nc(Cl)c(Cl)cc1Cl,0.292
14,CC(=O)N1CCCc2cc(S(=O)(=O)N(C)Cc3ccccc3)ccc21,0.884
15,CCN(CC)S(=O)(=O)c1cc(NC(=O)Cn2cnc3ccccc3c2=O)ccc1C,3.32 (active)
16,CCOC(=O)CSC1=Nc2ccccc2C2=NC(CC(=O)NCc3cccs3)C(=O)N12 (centres undefined),0.253
17,Cc1cc(NC(=O)CSc2nc(C(C)C)nc3sc4c(c23)CCCC4)no1,-0.493
18,CC(NC(=O)Cc1ccc(-c2ccccc2)cc1)c1ccccc1 (centres undefined),-0.225
19,CC(C)(C)c1ccc(NC(=O)COC(=O)c2ccc([N+](=O)[O-])s2)cc1,2.01
20,CC(C(=O)NCCN1C(=O)S/C(=C\c2cccs2)C1=O)N1C(=O)c2ccccc2C1=O (centres undefined),-0.139
21,COC(=O)c1ccc(CSc2nnc(Nc3ccccc3OC)s2)o1,4.01 (active)
22,O=P(c1ccccc1)(c1ccccc1)N(c1ccccc1)c1ccccc1,-0.752
23,CC(C)(C)NS(=O)(=O)c1ccc(CCC(=O)Nc2cc(Cl)ccc2Oc2ccccc2)cc1,0.0264
24,O=S(=O)(Nc1cc(Cl)ccn1)c1ccc(Cl)cc1,0.404
25,CCC1CCCN1Cn1cnc2c([nH]c3ccc(OC)cc32)c1=O (centres undefined),6.77 (active)
26,COc1ccccc1NC(=O)CNC(=O)c1ccccc1C,0.371
27,CCN(CC)CCn1c(=S)[nH]c2ncccc2c1=O,0.0629
